# The campaign covered roughly 360,000 compounds. About 1,700 (0.47%) were called active. Shown is part of a subset that was picked to be rich in actives. Values without a mark were called inactive. Cut-off read from the data, not from the text of the source: active = activation above about 15%; inactive = the rest.
# Assay: counter-screen for M1 agonists: effect in parental CHO-K1 cells (AID 602248);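 note: untransfected CHO-K1 host cells lacking M1 receptor as counterscreen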
# Conditions: Fluo-8 calcium fluorescence, at 3 µM, hits give high values, scaled to maximal ATP response, vehicle zero
row,SMILES,activation
1,COc1ccc(OC)c(S(=O)(=O)Nc2ccccc2F)c1,0.21%
2,O=C(NNC(=S)NCc1ccccc1)c1ccc(OC(F)F)cc1,15.8% (active)
3,Cc1c(Cl)c([N+](=O)[O-])nn1CCCC(=O)NC(C)c1ccccc1 (configuration not stated),-0.09%
4,O=C(CC(=O)N/N=C\c1cccc(Cl)c1Cl)NCc1ccccc1,6.61%
5,CCOC(=O)C(C)Sc1nnc(CSc2nc3nc(C)cc(C)n3n2)o1 (configuration not stated),1.72%
6,Cc1cc2oc(=O)cc(CN3CCN(S(=O)(=O)c4cccs4)CC3)c2cc1C(C)C,1.53%
7,CC(=O)N1CCCc2cc(S(=O)(=O)N3CCCC(C(=O)N4CCN(c5cccc(Cl)c5)CC4)C3)ccc21 (configuration not stated),19.9% (active)
8,COc1c(N2CCN(C(=S)Nc3ccccc3F)C(C)C2)c(F)cc2c(=O)c(C(=O)O)cn(C3CC3)c12 (configuration not stated),0.37%
9,COc1ccc2c(c1)CCC/C2=N\OC(=O)c1ccccc1F,1.78%
10,S=C1Nc2cc(Cl)ccc2Sc2ccccc21,1.17%
11,O=C(c1ccc(=O)oc1)N1CCC(C(O)(c2ccccc2)c2ccccc2)CC1,0.08%
12,CCSc1nc2sc3c(c2c(=O)[nH]1)CC(C)(C)OC3,0.45%
13,Cc1cc(OCC(=O)Nc2c(C)n(C)n(-c3ccccc3)c2=O)ccc1[N+](=O)[O-],0.08%
14,CCN(CC)CCCC(C)n1c2nc(=O)[nH]c(=O)c-2nc2cc(Cl)ccc21 (configuration not stated),150% (active)
15,COc1ccc(CCNC(=O)CSc2nnc3ccc(-c4ccncc4)nn23)cc1,0.28%
16,O=C(CCCN1CCc2[nH]c3ccc(F)cc3c2C1)c1ccc(F)cc1,24% (active)
17,CC(=O)Nc1ccc(S(=O)(=O)Oc2ccc(/C=N/N=C3/NC(=O)C(CC(=O)O)S3)cc2)cc1 (configuration not stated),0.03%
18,Cc1ccc(S(=O)(=O)N(C)CC(=O)NCCc2c[nH]c3ccccc23)cc1,6.95%
19,O=C(Oc1ccc2c(c1)CCC2)N1CCOCC1,1.59%
20,COc1cc(NC(=O)Nc2ccc(C)cc2)cc([N+](=O)[O-])c1,15.6% (active)
21,CCCOc1cc(C)c(S(=O)(=O)n2nnc3ccccc32)cc1C,0.16%
22,COc1ccc(C(=O)NNC(=S)NC(=O)c2ccccc2)cc1,38.2% (active)
23,C(=N/N1CCN(c2ccccc2)CC1)/c1cccs1,0.31%
24,CC(=O)N1CCN(c2ccc(NCc3ccc(C(C)C)cc3)cc2)CC1,-0.13%
25,COCc1cc(C)nc2sc3c(=O)n(-c4cccc5ccccc45)nnc3c12,0.44%
26,COC(=O)c1c(C)c(C)nc(N)c1C#N,0.12%

row,SMILES,activation
1,C[C@H](CO)N1C[C@H](C)[C@@H](CN(C)S(=O)(=O)c2ccc(Oc3ccccc3)cc2)OCc2cn(nn2)CCCC1=O,0.23%
2,COc1cc(NC(=O)COC(=O)CSc2ccc3ccccc3c2)c(C)cc1[N+](=O)[O-],5.21%
3,CC(=O)Oc1ccc(-c2cccc(C(=O)N3CCCCC3)c2)cc1,2.44%
4,O=C(OCc1ccccc1)N1CCC2CC1c1ccc(-c3ccc4c(c3)OCO4)cc12 (configuration not stated),1.17%
5,COc1ccc(C(=O)OCC(=O)Nc2cccc(C(C)=O)c2)cc1OC,2.14%
6,Cc1ccc(N)cc1-n1c(C)ccc1C,0.3%
7,CCCOc1ccc(N2CC(C(=O)Nc3ccccn3)CC2=O)cc1 (configuration not stated),-0.06%
8,CC(=O)c1c(C)[nH]c(C(=O)COC(=O)c2cccc(S(=O)(=O)N(C)c3ccccc3)c2)c1C,17.5% (active)
9,Cc1ccc(-c2cccc([C@H]3[C@@H]4C=CC[C@@H](C)[C@@H]4C(=O)N3Cc3ccccc3)c2)cc1,0.28%
10,CCCc1nc(-c2ccccc2O)n(-c2ccccc2)n1,-0.09%
11,CCC(C(=O)Nc1ncccn1)(C(F)(F)F)C(F)(F)F,0.01%
12,Cc1nn(C(C)C(=O)N2CCOCC2)c(=O)c2nn(-c3ccccc3)c(C)c12 (configuration not stated),2.09%
13,CCc1ccccc1NC(=O)Cc1cn(C)c2ccccc12,8.41%
14,CN(C(=O)CC1C(=O)NCCN1Cc1ccc2ccccc2c1)C1CCOCC1 (configuration not stated),0.91%
15,Nc1nc(CSc2nnnn2-c2ccccc2)nc(Nc2ccccc2)n1,1.93%
16,Cc1ccc(NC(=O)COC(=O)CCc2nc3ccccc3n2-c2ccccc2)c(C)c1,-0.22%
17,CCc1nnc(NC(=O)CSc2nnnn2-c2cccc(C(C)=O)c2)s1,-0.49%
18,CC12CCC(=O)N1C(C(=O)Nc1ccc(F)c(F)c1F)CS2 (configuration not stated),1.59%
19,CN(NC(=O)C1CC(=O)N(c2ccccc2)C1)C1=NS(=O)(=O)c2ccccc21 (configuration not stated),-0.27%
20,COCCN1C(=O)C(=O)/C(=C(/O)c2ccc(S(=O)(=O)N3CCOCC3)cc2)C1c1ccc(OC)c(OC)c1 (configuration not stated),1.09%
21,CC(Oc1ccc2ccccc2c1)C(=O)NNC(=S)NC(=O)c1ccco1 (configuration not stated),33.6% (active)
22,O=C1Nc2ccccc2NC(c2ccc3c(c2)OCO3)=C1N(Cc1ccc(F)cc1)C(=O)c1ccco1,1.41%
23,CCC(CC)C(=O)Nc1c2c(nn1-c1ccc(C)cc1)CS(=O)(=O)C2,-0.47%
24,N#CC1(NC(=O)COC(=O)CCN=C2NS(=O)(=O)c3ccccc32)CCCCC1,1.21%
25,Cc1nc(NC(CC(C)C)C(=O)O)c2nc(C)oc2n1 (configuration not stated),-0.16%
26,COc1cccc(CNc2nc(NCc3cccs3)nc3ccsc23)c1,24.7% (active)

# Reference: PubChem BioAssay AID602248 (The Scripps Research Institute Molecular Screening Center, 2012)
